Records with an inconclusive call do not appear. Unmarked numbers belong to inactive results. Activity calls are given as the source filed them. Calls follow the shape of the full dose curve.
Assay: Primary qHTS for inhibitors of SARS-S pseudo-typed particle cell entry (AID 1479145); also: nearly all actives have a fitted effect of over 45% in size
Details: SARS-S pseudotyped particle cell entry, luciferase reporter; series mostly up to 57.1 µM; activity change, negative = inhibition: at the top concentration
% is scaled to controls: 0 for no effect and ±100 for the full control effect.

| SMILES | activity change, negative = inhibition | outcome |
| --- | --- | --- |
| COc1cccc(N(C)C(=S)Oc2ccc3c(c2)CCCC3)n1 | 3.12% |  |
| C[N+]1(CC2COC(c3ccccc3)(c3ccccc3)O2)CCCCC1 (configuration not stated) |  | inactive [at 26.4 µM] |
| CCCNC(C)(C)COC(=O)c1ccccc1 | -35.8% |  |
| Nc1ccc(S(=O)(=O)Nc2nccs2)cc1 | -0.166% |  |
| NC(N)=NC(=O)c1nc(Cl)c(N)nc1N | -26.4% |  |
| O=C(CCCCCCCCC#CI)Oc1ccccc1 |  | inactive |
| Oc1ccc(CCNCCCCCCNCCc2ccccc2)cc1O | -14.6% |  |
| COc1ccc2c(c1)c(CC(=O)OCC(=O)O)c(C)n2C(=O)c1ccc(Cl)cc1 | -25.6% |  |
| CCC(=O)O[C@]1(C(=O)CCl)[C@@H](C)C[C@H]2[C@@H]3CCC4=CC(=O)C=C[C@]4(C)[C@@]3(F)[C@@H](O)C[C@@]21C |  | inactive |
| CCCOc1ccc2nc(NC(=O)OC)[nH]c2c1 |  | inactive |
| CC1(C)O[C@@H]2C[C@H]3[C@@H]4C[C@H](F)C5=CC(=O)C=C[C@]5(C)[C@H]4[C@@H](O)C[C@]3(C)[C@]2(C(=O)CO)O1 |  | inactive |
| Cn1cnc2c1c(=O)[nH]c(=O)n2C | 0.977% |  |
| C[C@]12CC[C@@H]3c4ccc(O)cc4CC[C@H]3[C@@H]1CCC2=O |  | inactive |
| O=[N+]([O-])c1nccn1CO[C@@H](CO)[C@H](O)CO | -10.8% |  |
| C[C@]1(Cn2ccnn2)[C@H](C(=O)O)N2C(=O)C[C@H]2S1(=O)=O |  | inactive |
| NS(=O)(=O)c1ccc(N2CCCCS2(=O)=O)cc1 |  | inactive |
| Cc1ccc(=O)n(-c2ccccc2)c1 |  | inactive |
| C[N+](C)(C)CCOC(=O)CCC(=O)OCC[N+](C)(C)C |  | inactive |
| Cc1cccc(N(C)C(=S)Oc2ccc3c(c2)CCC3)c1 | -16.8% |  |
| Nc1nc2ncc(CNc3ccc(C(=O)N[C@@H](CCC(=O)O)C(=O)O)cc3)nc2c(=O)[nH]1 | -26.1% |  |
| CC(C)Cc1ccc(C(C)C(=O)OCc2ccccn2)cc1 (configuration not stated) | -6.24% |  |
| CN1CCCN=C1COC(=O)C(O)(c1ccccc1)C1CCCCC1 (configuration not stated) | 3.75% |  |
| CC(C(=O)O)c1ccc2c(c1)Cc1cccnc1O2 (configuration not stated) |  | inactive |
| COc1cc(NS(=O)(=O)c2ccc(N)cc2)nc(OC)n1 | -7.61% |  |

Assay: Primary qHTS for Huh7 cytotoxicity: counterscreen for inhibitors of MERS-S pseudotyped particle cell entry (AID 1479147)
Details: cell viability read-out; series mostly up to 57.1 µM; activity change, negative = cytotoxicity: at the top concentration

| SMILES | outcome | activity change, negative = cytotoxicity |
| --- | --- | --- |
| C/C=C/c1ccc(OC)cc1 | inactive |  |
| CCOC(=O)c1ccc(C#Cc2ccc3c(c2)C(C)(C)CCS3)nc1 | inactive |  |
| C#C[C@]1(O)CC[C@H]2[C@@H]3CCc4cc(OC)ccc4[C@H]3CC[C@@]21C | inactive |  |
| C/C(=C(\CCOP(=O)(O)O)SC(=O)c1ccccc1)N(C=O)Cc1cnc(C)nc1N | inactive [at 5.34 µM] |  |
| OCC(CO)N[C@H]1C[C@](O)(CO)[C@@H](O)[C@H](O)[C@H]1O |  | -8.76% |
| CCCc1nc(C)c2c(=O)[nH]c(-c3cc(S(=O)(=O)N4CCN(CC)CC4)ccc3OCC)nn12 |  | 3.43% |
| CC(=O)O[C@H]1C[C@@H]2CC[C@@H]3[C@H](CC[C@@]4(C)[C@H]3C[C@H]([N+]3(C)CCCCC3)[C@@H]4OC(C)=O)[C@@]2(C)C[C@@H]1N1CCCCC1 | inactive |  |
| CCCOc1ccc(C(=O)OCCN(CC)CC)cc1N |  | 2.11% |
| C[C@@H](O)[C@H](N)C(=O)O | inactive [at 26.4 µM] |  |
| CN(C)[C@@H]1C(=O)C(C(=O)NCN2CCCC2)=C(O)[C@@]2(O)C(=O)C3=C(O)c4c(O)cccc4[C@@](C)(O)C3C[C@@H]12 (some centres not stated) | inactive |  |
| C[C@H](N)C(=O)N[C@@H](C)C(=O)NC1[C@H]2CN(c3nc4c(cc3F)c(=O)c(C(=O)O)cn4-c3ccc(F)cc3F)C[C@@H]12 (some centres not stated) |  | -15.1% |
| CCOCC(O)COc1ccc(NC(=O)CC[S+](C)C)cc1 (configuration not stated) | inactive |  |
| C#C[C@]1(O)CC[C@H]2[C@@H]3[C@H](C)CC4=C(CCC(=O)C4)[C@H]3CC[C@@]21C | inactive |  |
| N[C@H](C(=O)O)[C@@H](O)c1ccc(O)c(O)c1 |  | 2.52% |
| COc1cccc(N(C)C(=S)Oc2ccc3c(c2)CCCC3)n1 |  | -7.17% |
| C[N+]1(CC2COC(c3ccccc3)(c3ccccc3)O2)CCCCC1 (configuration not stated) |  | -4.23% [at 26.4 µM] |
| CCCNC(C)(C)COC(=O)c1ccccc1 |  | 2.97% |
| Nc1ccc(S(=O)(=O)Nc2nccs2)cc1 | inactive |  |
| NC(N)=NC(=O)c1nc(Cl)c(N)nc1N | inactive |  |

| SMILES | outcome | activity change, negative = cytotoxicity |
| --- | --- | --- |
| O=C(CCCCCCCCC#CI)Oc1ccccc1 | inactive |  |
| Oc1ccc(CCNCCCCCCNCCc2ccccc2)cc1O | inactive |  |
| COc1ccc2c(c1)c(CC(=O)OCC(=O)O)c(C)n2C(=O)c1ccc(Cl)cc1 | inactive |  |
| CCC(=O)O[C@]1(C(=O)CCl)[C@@H](C)C[C@H]2[C@@H]3CCC4=CC(=O)C=C[C@]4(C)[C@@]3(F)[C@@H](O)C[C@@]21C | inactive |  |
| CCCOc1ccc2nc(NC(=O)OC)[nH]c2c1 | inactive |  |
| CC1(C)O[C@@H]2C[C@H]3[C@@H]4C[C@H](F)C5=CC(=O)C=C[C@]5(C)[C@H]4[C@@H](O)C[C@]3(C)[C@]2(C(=O)CO)O1 |  | -3.88% |
| Cn1cnc2c1c(=O)[nH]c(=O)n2C | inactive |  |
| C[C@]12CC[C@@H]3c4ccc(O)cc4CC[C@H]3[C@@H]1CCC2=O | inactive |  |
| O=[N+]([O-])c1nccn1CO[C@@H](CO)[C@H](O)CO | inactive |  |
| C[C@]1(Cn2ccnn2)[C@H](C(=O)O)N2C(=O)C[C@H]2S1(=O)=O | inactive |  |
| NS(=O)(=O)c1ccc(N2CCCCS2(=O)=O)cc1 | inactive |  |
| Cc1ccc(=O)n(-c2ccccc2)c1 |  | 1.39% |
| C[N+](C)(C)CCOC(=O)CCC(=O)OCC[N+](C)(C)C | inactive |  |
| Cc1cccc(N(C)C(=S)Oc2ccc3c(c2)CCC3)c1 | inactive |  |
| Nc1nc2ncc(CNc3ccc(C(=O)N[C@@H](CCC(=O)O)C(=O)O)cc3)nc2c(=O)[nH]1 | inactive |  |
| CC(C)Cc1ccc(C(C)C(=O)OCc2ccccn2)cc1 (configuration not stated) | inactive |  |
| CN1CCCN=C1COC(=O)C(O)(c1ccccc1)C1CCCCC1 (configuration not stated) | inactive |  |
| CC(C(=O)O)c1ccc2c(c1)Cc1cccnc1O2 (configuration not stated) | inactive |  |
| COc1cc(NS(=O)(=O)c2ccc(N)cc2)nc(OC)n1 | inactive |  |
